Results filed as inconclusive are left out. Activity calls are given as the source filed them. The calls were made as follows: active = hit-call score of the fitted dose curve at least 0.9, where 1 is the maximum; inconclusive = response in the unintended direction; inactive = score below 0.9.
Assay: ATG_M_32_EcoTox2: Attagene TRANS-FACTORIAL EcoTox-2 HepG2 Assay for M32 Transcription Factor (Internal Marker)
Description: ATG_EcoTox2 is a cell-based, multiplexed assay created by modifying the existing Attagene TRANS-FACTORIAL system to include a panel of nuclear receptors from some or all the following species: human (Homo sapiens), african clawed frog (Xenopus laevis), rainbow trout (Oncorhynchus mykiss), japanese medaka (Oryzias latipes), and zebrafish (Danio rerio). The ECOTOX2-FACTORIAL format uses HepG2, a human liver cell line, with measurements taken at 24 hours after chemical dosing in a 24-well plate. ATG_M_32_EcoTox2 is one of 29 assay components calculated in the ATG_EcoTox2 assay. It is designed to make measurements of mRNA induction, a form of inducible reporter, as detected with fluorescence intensity signals by Reverse transcription polymerase chain reaction (RT-PCR) and Capillary electrophoresis technology.The assay endpoint ATG_M_32_EcoTox2 was analyzed in the positive analysis fitting direction relative to DMSO as the negative control and baseline of activity. Using a type of inducible reporter, measures of mRNA for gain-of-signal activity can be used to understand the background control at the transcription factor-level as they relate to the gene. Furthermore, this assay endpoint can be referred to as a secondary readout, because this assay has produced multiple assay endpoints where this one serves a background control function. To generalize the intended target to other relatable targets, this assay endpoint is annotated to the background measurement intended target family, where the subfamily is internal marker.
Human liver HepG2 cells are transiently transfected with multiple reporter transcription units (MRTUs) in 6-well plates using FuGene 6 reagent (Roche; 3 ml FuGene/1 mg DNA). The MRTU constructs are regulated by a cis-regulating element (promoter). Each RTU expresses a GAL4-UAS that regulates the transcription of a nearby target reporter gene sequence. A major difference between the CIS and TRANS system is that in CIS activities of endogenous TFs are measured, whereas the TRANS assay evaluates changes in activities of exogenous, chimeric NR-Gal4 proteins. […] At the end of 24 hour incubation, total RNA was isolated using TriZol reagent (Invitrogen). The isolated RNA is then reverse-transcribed using oligo(dT) primer and Mo-MLV reverse transcriptase (Invitrogen) with DNAse I (Ambion) treatment for 30 min. The one-tenth of the produced cDNA was amplified by PCR using Taq DNA polymerase (Invitrogen) and two reporter sequence-specific primers. The PCR products were fluorescently labeled by primer extension with 6-arboxyfluorescein (6-FAM) 5'-labeled reporter sequence-specific primer (2 min at 95 C, 20 s at 68 C and 10 min at 72 C) and these products were digested with 5U of HpaI (New England Biolabs) for 2h at 37 C. The fragments were purified using Qiaquick PCR columns (Qiagen), analyzed on an ABI 3130xL genetic analyzer (Applied Biosystems) with peak positions identified by using a set of X-rhodamine (ROX)-labeled MapMarker1000 molecular weight standards (BioVentures). The raw capillary electrophoresis data was processed using Attagraph software (Attagene).

| SMILES | outcome |
| --- | --- |
| CN(CCOc1ccc(CC2SC(=O)NC2=O)cc1)c1ccccn1 (stereo unspecified) | inactive |
| Cc1c(C)c2c(c(C)c1O)CCC(C)(COc1ccc(CC3SC(=O)NC3=O)cc1)O2 (stereo unspecified) | inactive |
| CC(C)OC(=O)C(C)(C)Oc1ccc(C(=O)c2ccc(Cl)cc2)cc1 | inactive |
| C[C@@H]1C[C@H]2[C@@H]3CCC4=CC(=O)C=C[C@]4(C)[C@@]3(F)[C@@H](O)C[C@]2(C)[C@@]1(O)C(=O)COP(=O)(O)O | inactive |
| CC(c1cc2ccccc2s1)N(O)C(N)=O (stereo unspecified) | inactive |
| Cc1nc(-c2ccc(C(F)(F)F)cc2)sc1C(=O)NCc1ccc(OC(C)(C)C(=O)O)cc1 | inactive |
